# Screening data from PubChem.
# Compounds with a hit are over-represented: about 3.8% of the library has one in this group of screens.
# tim10-1 inh = tim10-1 yeast growth inhibition | S. cerevisiae tim10-1 ts strain growth, BacTiter-Glo, 24 h | inhibition, % at 20 µM | 330,000 tested, 2.2% active | AID 463190;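 active means inhibition of at least 40%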;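 further: mutant grown at 25 °C; 0% = DMSO wells with yeast and 100% = wells holding no yeast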
# tim23-1 inh = growth inhibitors of tim23-1 mutant yeast; S. cerevisiae tim23-1 growth, BacTiter-Glo luminescence, 24 h; inhibition, % at 20 µM; 330,000 tested, 1.3% active; AID 463212;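 active means growth inhibition of the mutant yeast at or above 50%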;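 further: temperature-sensitive mutant grown at 25 °C; plate controls were DMSO-treated mutant yeast for no effect and medium wells lacking yeast for full effect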
# TIM10 inh = TIM10 yeast growth inhibition. S. cerevisiae TIM10 strain growth, BacTiter-Glo luminescence, 24 h. inhibition, % at 10 µM. 330,000 tested, 1.4% active;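 active means inhibition of 40% or more at the single tested concentration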;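 further: wild-type TIM10 isogenic control strain grown at permissive 25 °C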
# B2AR ag = agonists of human beta-2 adrenergic receptor inducing internalization; P07550; Am2.2-beta2AR cells, FAP receptor internalization, flow cytometry; response, % (no concentration beside the values); 340,000 tested, 0.43% active; AID 504454;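 active means response above a set limit, near 3 SD of response in nonfluorescent compounds, cut at about 42% in these data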
# Target sequence (P07550 whole entry, looked up): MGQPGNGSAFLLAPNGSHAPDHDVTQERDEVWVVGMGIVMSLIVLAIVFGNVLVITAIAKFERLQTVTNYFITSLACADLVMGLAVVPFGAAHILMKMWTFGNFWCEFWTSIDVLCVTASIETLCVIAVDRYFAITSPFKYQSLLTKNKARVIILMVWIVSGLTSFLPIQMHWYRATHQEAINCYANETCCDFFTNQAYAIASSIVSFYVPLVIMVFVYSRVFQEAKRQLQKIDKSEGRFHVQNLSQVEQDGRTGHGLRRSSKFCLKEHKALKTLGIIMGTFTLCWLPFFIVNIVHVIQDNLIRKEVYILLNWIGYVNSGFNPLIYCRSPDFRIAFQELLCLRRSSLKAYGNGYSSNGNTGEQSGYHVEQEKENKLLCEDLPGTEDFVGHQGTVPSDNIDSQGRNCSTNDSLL
# PfHsp90 set2 = growth inhibition of yeast expressing Plasmodium Hsp90 | AID 504621 | inhibition, % at 9.4 µM | 310,000 tested, 0.32% active | S. cerevisiae expressing PfHsp90, BacTiter-Glo ATP, 48 h; yeast lacking PDR1 and PDR3 efflux regulators;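 active means every replicate shows inhibition above about 80%, whatever the replicate mean, limit read from the data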;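 further: 0% = DMSO neutral controls and 100% = 20 µM radicicol positive controls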
# tim23-1 confirm = tim23-1 yeast growth inhibition, confirmed; S. cerevisiae tim23-1 growth, BacTiter-Glo luminescence, 24 h; shares compounds with tim23-1 inh; inhibition, % at 20 µM; 4,400 tested, 83% active; AID 463218;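 active means inhibition above about 39% in either of two replicate wells at 20 µM, limit read from the data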;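 further: temperature-sensitive tim23-1 mutant grown at 25 °C; 0% = DMSO wells with yeast and 100% = medium wells without yeast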
# Active calls of the source: *; / = no result shown.
SMILES,tim10-1 inh,tim23-1 inh,TIM10 inh,B2AR ag,PfHsp90 set2,tim23-1 confirm
Cn1nc(C(C)(C)C)c([N+](=O)[O-])c1C(=O)NC1CCCCC1,-3.0,-0.7,-1.4,-1.6,11.0,/
CCOC(=O)c1sc(N(Cc2ccccc2)C(=O)CCl)nc1C,20.4,62.0*,14.2,18.0,-9.3,48.2*
O=C(COC(=O)Cc1c[nH]c2ccccc12)Nc1cc(S(=O)(=O)N2CCOCC2)ccc1Cl,1.2,12.2,2.9,5.3,-12.0,/
Cc1cc2oc(=O)cc(-c3ccccc3)c2c(C)c1-c1ccc(CO)cc1,14.2,53.5*,-4.3,5.8,-36.5,32.8
Cc1ccc(C(=O)N/N=C/c2cc(Br)ccc2O)cn1,-24.8,63.0*,-40.8,-10.1,11.5,51.5*
C=CCOc1ccc(/C=C2\SC(=S)N(NS(=O)(=O)c3ccccc3)C2=O)cc1,19.0,60.4*,26.3,3.6,-18.3,55.7*
CC(=O)N1CCN(C(=O)CNC(=O)c2ccc(C)s2)CC1,/,/,/,-3.3,-3.1,/
CCc1cc(S(=O)(=O)N2CCN(C(=O)c3ccco3)CC2)ccc1OC,2.7,15.1,3.9,-3.4,33.2,/
N#C/C(=C\c1ccc(O)cc1)C(=O)N1CCCC1,-3.3,18.8,5.5,3.9,10.7,/
Cc1sc(NC(=O)c2cccs2)c(C(N)=O)c1C,21.1,50.8*,22.1,-14.3,-13.5,67.3*
Nc1ncc(Br)cc1S(=O)(=O)NCCC(=O)N1CCN(c2ccccc2)CC1,5.3,7.3,1.8,-8.4,16.7,/
CN(C)CCCN(C(=O)CCc1ccccc1)c1nc2ccc(F)cc2s1,28.4,4.2,16.6,-0.1,15.5,/
NC(=S)NN=C1c2ccccc2-c2ccccc21,35.9,57.2*,39.8,6.2,-17.8,46.0*
Cc1cc(N=NC(=O)c2ccccc2O)c2ccccc2c1O,1.9,1.6,9.9,-0.7,7.0,/
N=c1n(CC(=O)O)c2ccccc2n1Cc1ccccc1Cl,5.5,1.5,-10.0,2.7,-17.7,/
CCCCN(C(=O)c1ccc(NC2CC2)c([N+](=O)[O-])c1)c1c(N)n(CC(C)C)c(=O)[nH]c1=O,15.1,38.9,16.5,-13.5,-28.0,/
O=C(COC(=O)c1ccc([N+](=O)[O-])s1)NC(c1ccccc1)c1ccccc1,19.9,4.2,6.8,3.6,-28.1,/
CCCOc1ccc2ccccc2c1/C=C1\SC(=O)NC1=O,20.2,55.0*,8.0,9.3,104.9*,51.1*
N#CCCN(C(=O)COC(=O)CCc1nc2ccccc2c(=O)[nH]1)c1ccc(F)cc1,-5.5,3.1,4.3,3.6,6.2,/
O=C1[C@H](Oc2ccccc2)[C@@H](c2ccccc2)N1c1ccncc1,29.4,61.6*,18.5,5.5,7.9,31.9
Cc1cc(C(N)=O)c2ccccc2n1,5.9,12.5,15.7,3.4,9.5,/
O=C(O)c1ccc(CS(=O)(=O)c2ccc(Br)cc2)cc1,-10.7,-9.4,-10.8,0.7,-0.4,/
COc1cc(NC(=S)Nc2ccccn2)cc(OC)c1,15.0,51.1*,26.5,-16.5,13.2,17.8
O=C(/C=C/c1ccco1)Nc1scc(-c2ccccc2)c1C(=O)O,-11.1,54.8*,9.5,5.1,48.8,45.8*
O=S(=O)(N/N=C\C=C\c1ccccc1)c1ccc(Br)cc1,33.7,56.3*,17.6,-4.8,52.5,42.4*
SMILES,tim10-1 inh,tim23-1 inh,TIM10 inh,B2AR ag,PfHsp90 set2,tim23-1 confirm
CCCN1CCN(C(=O)c2oc3ccccc3c2NC(=O)COc2ccc(OC)cc2)CC1,36.8,23.3,19.9,9.6,6.5,/
O=C(COC(=O)c1ccco1)c1ccc(Cl)cc1,17.8,11.9,4.0,3.1,8.7,/
O=c1[nH]c(-c2ccccn2)nc2ccccc12,-2.0,1.7,-12.9,13.3,-1.7,/
O=C(Nc1ccc(F)c([N+](=O)[O-])c1)c1cccs1,-15.1,53.0*,8.4,-13.2,2.5,49.2*
COc1cccc(C(=O)C2CCCN(C(=O)CCC3=NNC(=O)CC3)C2)c1 (centres undefined),11.8,6.1,3.1,-0.6,-6.4,/
O=C(COc1ccccc1[N+](=O)[O-])N/N=C/C=C/c1ccco1,25.3,30.2,8.1,-0.7,/,/
Cc1ccc(/C=C/C(=O)NN2CCN(C)CC2)cc1,-3.6,-19.0,-8.4,1.0,-3.0,/
COc1ccc(O)c(CN2CCCC(N3CCc4ccccc4C3)C2)c1 (centres undefined),1.6,-3.9,-0.2,-0.9,7.2,/
CCOc1ccccc1NC(=O)COC(=O)C12CC3CC(CC(O)(C3)C1)C2,19.9,9.1,13.4,-0.2,-25.1,/
Cc1ccc(N=N/C(=C\O)C(=O)c2ccncc2)cc1,13.2,70.8*,5.7,37.7,-37.0,64.2*
CCOC(=O)c1cccc(OC(=O)CCNC(=O)c2ccc(Cl)cc2)c1,-11.8,57.3*,20.8,-3.5,3.3,50.6*
O=C(NCCCn1ccnc1)c1ccc(S(=O)(=O)N2CCCCCC2)cc1,1.7,8.9,-12.6,-1.9,6.6,/
CC(C)n1cc(CNC(=O)C2CCC(=O)N(Cc3ccccc3F)C2)cn1 (centres undefined),-4.3,-7.8,-4.0,-5.7,-7.1,/
Cc1cccc(OCCCSc2nc3ccccc3[nH]2)c1,-0.1,-16.8,3.0,-19.5,52.3,/
Nc1nc(Nc2ccccc2)sc1C(=O)c1ccccc1,30.7,53.8*,28.3,5.5,-34.2,43.5*
O=C(Nc1cc(-c2nc3ncccc3o2)ccc1Cl)c1cccs1,-2.5,32.2,1.7,18.5,5.9,/
O=C(NC(=S)NC1CCCC1)c1ccccc1,29.1,57.8*,8.6,-1.1,-21.3,46.4*
Oc1ccc(Cl)cc1CNc1cnc2ccccc2c1,-2.3,61.6*,25.6,8.1,-22.2,64.5*
CCOc1cc(NCc2ccccc2)c2ncn(C(C)C)c2c1,-8.1,62.8*,21.7,-3.3,-4.9,40.1*
O=C(Nc1scc(-c2ccccc2)c1C(=O)O)c1ccccc1F,17.7,57.6*,28.9,7.0,27.5,54.3*
CCOc1cc(-c2nc3ccccc3s2)ccc1O,35.2,58.8*,26.8,28.6,-32.1,36.6
Oc1c(C(Nc2cccc(C(F)(F)F)c2)c2ccncc2)ccc2cccnc12 (centres undefined),28.9,58.6*,18.4,4.1,103.8*,56.2*
CC(=O)c1c(O)c2ccccc2n(Cc2ccccc2)c1=O,27.7,56.3*,10.6,-5.6,-0.8,35.9
Cc1ccc(/C=N/n2c(C3CCCCC3)n[nH]c2=S)cc1,25.2,57.4*,16.2,3.5,17.5,38.7
Cc1ccc(S(=O)(=O)NCCc2cc3ccc(C)c(C)c3[nH]c2=O)cc1,9.5,21.8,-5.0,-4.0,1.6,/
